Measured values from PubChem BioAssay AID1159580 (chemical genetic matrix, 2015).
“And” between values parts separate entries of the source, which are not always exact repeats. Identical values can stand only once. Hit rate of the full screen: of about 5,500 compounds, about 2,000 (36%) were called active. Inconclusive results (about 18%) are left out. No stated cut-off is given here; in the data, active means normalized growth mostly below about 0.91 (no sharp cut-off); inconclusive means no clear call, values can overlap the other calls; inactive means mostly above about 0.92. The list shows a part of the results.

Assay: chemical genetic growth profiling, strain panel (AID 1159580);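 further: tested at 20 µM; growth read once vehicle control cultures reached saturation at 30 °C; 1 = growth at the plate median or of vehicle wells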
Conditions: S. cerevisiae deletion strains, growth OD
[1] = locus YHR030C, strain SLT2, stronger effect = lower value
[2] = locus YHR079C, strain IRE1, stronger effect = lower value
[3] = locus YJL095W, strain BCK1, stronger effect = lower value
[4] = locus YJR066W, strain TOR1, stronger effect = lower value
[5] = locus YLR113W, strain HOG1, stronger effect = lower value
[6] = locus YNL183C, strain NPR1, stronger effect = lower value
[7] = locus YOR231W, strain MKK1, stronger effect = lower value
[8] = locus YPL256C, strain CLN2, stronger effect = lower value

Measured: normalized growth

CC(=O)Oc1cc(C)c2c(c1C(OC(C)=O)OC(C)=O)Oc1c(c(C)c(OC(C)=O)c3c1C(OC(C)=O)OC3=O)OC2=O (stereo not drawn)
active: [5] 0.832
inactive: locus YAL013W, strain DEP1, stronger effect = lower value 0.98 | locus YBR021W, strain FUR4, stronger effect = lower value 1.01 | locus YBR229C, strain ROT2, stronger effect = lower value 0.989 | locus YCL029C, strain bik1, stronger effect = lower value 0.98 | locus YDL035C, strain GPR1, stronger effect = lower value 1.03 | locus YDL074C, strain BRE1, stronger effect = lower value 0.998 | locus YDL101C, strain DUN1, stronger effect = lower value 0.983 | locus YDL134C, strain PPH21, stronger effect = lower value 0.983 | locus YDL185W, strain tfp1, stronger effect = lower value 0.965 | locus YDL192W, strain arf1, stronger effect = lower value 1.01 | locus YDR101C, strain arx1, stronger effect = lower value 1.03 | locus YDR162C, strain NBP2, stronger effect = lower value 0.998 | locus YDR318W, strain mcm21, stronger effect = lower value 0.98 | locus YDR388W, stronger effect = lower value 0.982 | locus YDR502C, strain sam2, stronger effect = lower value 0.968 | locus YEL061C, strain CIN8, stronger effect = lower value 0.985 | locus YER110C, stronger effect = lower value 0.97 | locus YER155C, strain BEM2, stronger effect = lower value 1.01 | locus YER167W, strain BCK2, stronger effect = lower value 0.995 | locus YGL078C, strain dbp3, stronger effect = lower value 0.973 | locus YGL086W, strain mad1, stronger effect = lower value 0.995 | locus YGL248W, strain PDE1, stronger effect = lower value 0.967 | locus YGR135W, strain pre9, stronger effect = lower value 0.952 | locus YGR252W, strain gcn5, stronger effect = lower value 1.06 | [1] 0.952 | locus YHR079C, strain IRE1 (second series), stronger effect = lower value 0.983 | [2] 0.93 | locus YHR094C, strain hxt1, stronger effect = lower value 0.978 | locus YHR129C, strain ARP1, stronger effect = lower value 0.983 | locus YHR200W, strain rpn10, stronger effect = lower value 0.988 | locus YIL066C, strain RNR3, stronger effect = lower value 0.983 | locus YIL073C, strain SPO22, stronger effect = lower value 1.02 | locus YIL125W, strain kgd1, stronger effect = lower value 0.978 | locus YIR030C, strain dcg1, stronger effect = lower value 0.964 | [3] 0.988 and 0.963 | locus YJL134W, strain LCB3, stronger effect = lower value 0.985 | locus YJL168C, strain set2, stronger effect = lower value 0.991 | locus YJL187C, strain SWE1 (second series), stronger effect = lower value 0.961 | [4] 0.889 | locus YKL009W, strain mrt4, stronger effect = lower value 1 | locus YKL068W, stronger effect = lower value 0.969 | locus YKL085W, strain MDH1 (second series), stronger effect = lower value 0.97 | locus YKL085W, strain MDH1, stronger effect = lower value 0.97 | locus YKR001C, strain vps1, stronger effect = lower value 1 | locus YLR039C, strain RIC1, stronger effect = lower value 0.943 | locus YLR058C, strain SHM2, stronger effect = lower value 0.993 | locus YLR102C, strain apc9, stronger effect = lower value 0.974 | locus YLR268W, strain sec22, stronger effect = lower value 1.01 | locus YLR342W, strain FKS1 (second series), stronger effect = lower value 1.06 | locus YLR371W, strain rom2, stronger effect = lower value 0.998 | locus YLR418C, strain cdc73, stronger effect = lower value 0.989 | locus YML016C, strain PPZ1, stronger effect = lower value 0.971 | locus YML032C, strain rad52, stronger effect = lower value 0.997 | locus YML124C, strain tub3, stronger effect = lower value 0.968 | locus YMR078C, strain ctf18, stronger effect = lower value 0.978 | locus YMR223W, strain ubp8, stronger effect = lower value 0.989 | locus YMR263W, strain SAP30, stronger effect = lower value 0.982 | locus YMR307W, strain GAS1, stronger effect = lower value 1.02 | locus YNL067W, strain RPL9B, stronger effect = lower value 0.983 | locus YNL128W, strain TEP1, stronger effect = lower value 0.99 | [6] 0.911 | locus YNL233W, strain BNI4, stronger effect = lower value 0.973 | locus YNL250W, strain rad50, stronger effect = lower value 0.921 | locus YNL271C, strain bni1, stronger effect = lower value 0.968 | locus YNL298W, strain CLA4, stronger effect = lower value 0.967 | locus YNL307C, strain MCK1, stronger effect = lower value 0.974 | locus YNR052C, strain pop2, stronger effect = lower value 0.961 | locus YOL012C, strain htz1 0.831 | locus YOL147C, strain pex11, stronger effect = lower value 0.99 | locus YOR061W, strain CKA2, stronger effect = lower value 0.982 | locus YOR069W, strain VPS5, stronger effect = lower value 0.974 | locus YOR136W, strain idh2, stronger effect = lower value 1 | locus YOR144C, strain elg1, stronger effect = lower value 0.978 | locus YOR184W, strain ser1, stronger effect = lower value 1.05 | [7] 0.942 | locus YOR316C, strain cot1, stronger effect = lower value 0.978 | locus YPL055C, strain LGE1, stronger effect = lower value 1.05 | locus YPL241C, strain CIN2, stronger effect = lower value 0.989 | [8] 0.892 | locus YPR119W, strain clb2, stronger effect = lower value 0.981 | locus YPR141C, strain kar3, stronger effect = lower value 0.956 | locus YPR163C, strain tif3, stronger effect = lower value 0.974 | locus YPR167C, strain met16, stronger effect = lower value 0.979 | strain wtn01, stronger effect = lower value 1.04

CC(=O)Oc1cc(C)c2c(c1C=O)Oc1c(c(C)c(OC(C)=O)c3c1C(OC(C)=O)OC3=O)OC2=O (stereo not drawn)
inactive: [1] 0.877 | [2] 0.883 | [3] 0.905 | [4] 0.857 | [6] 0.853 | [7] 0.876 | [8] 0.829
active: [5] 0.821
